Sa ugtP lethal: growth inhibition of S. aureus ugtP deletion strain. S. aureus RN4220 ugtP deletion, OD600 growth, 16 h. growth inhibition, % (test concentration not listed). actives 0.54% (n = 330,000); in the data active = growth inhibition above about 68%;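 note: plate controls were untreated wells for no effect and antibiotic for full effect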
PfHsp40 yeast: compounds rescuing yeast from Plasmodium falciparum HSP40 toxicity; actives 0.68% (n = 340,000); growth rescue, % at 12.5 µM; S. cerevisiae expressing PfHsp40, growth rescue, ATP luminescence; in the data active = growth rescue above about 28%, passing the limit was not always enough;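 note: yeast W303a lacking pdr1 and pdr3 grown in galactose medium; growth measured after three days at 30 °C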
CCHF vOTU inh: CCHFV vOTU protease inhibition. Pep-AMC fluorescence. AID 651958. inhibition, % at 11.5 µM. actives 0.55% (n = 370,000); in the data active = inhibition above about 30%; note: 0% = vehicle wells with enzyme and 100% = no enzyme wells
Vc quorum ag: quorum light induction in luxS cqsA deficient V. cholerae | V. cholerae BH1578 lux reporter, luminescence, 6 h | activation, % at 18.7 µM | actives 0.16% (n = 350,000) | AID 588436; in the data active = activation mostly above about 9.7%, no sharp cut-off
Mtb hypoxia rep: reduces hypoxia-regulated biosensor signal in M. tuberculosis | actives 0.1% (n = 300,000) | AID 1159583 | M. tuberculosis hypoxia-regulated fluorescent reporter, fluorescence | fluorescence inhibition, % (concentration not given with the values); in the data active = fluorescence inhibition mostly above about 23%, no sharp cut-off; inactive = mostly below about 17%
Sa RN4220 lethal: kills Staphylococcus aureus RN4220. S. aureus RN4220 growth, OD600, 16 h. inhibition, % (no concentration beside the values). actives 0.33% (n = 330,000). AID 1259311; in the data active = inhibition above about 85%;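 note: plate controls were untreated cells for no effect and reference antibiotic for full effect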
Numbers without * were called inactive; i = inactive; . = no result given. Compounds with a hit are over-represented: about 1.7% of the library has one in this group of screens.

SMILES	Sa ugtP lethal	PfHsp40 yeast	CCHF vOTU inh	Vc quorum ag	Mtb hypoxia rep	Sa RN4220 lethal
COC(=O)C1=C(C)NC(C)=C(C(=O)OCC(C)C)C1c1ccccc1[N+](=O)[O-] (stereo not given)	.	289*	25	i	.	.
COc1ccc(-c2coc3cc(O)cc(O)c3c2=O)cc1	-3	199*	8	i	-8	4
Cc1cc(SCC(=O)NN=Cc2ccc(O)c(O)c2)c(C)cc1Br	7	.	.	.	.	0
O=S(=O)(N=C(Nc1cccc2ccccc12)c1ccccc1)c1cccs1	4	.	.	.	-6	3
Cc1ccc(S(=O)(=O)N2CCN(c3ncnc4scc(-c5ccc(F)cc5)c34)CC2)cc1	99*	2	3	i	6	98*
O=C(Oc1c(Cl)cc(Cl)c2cccnc12)c1cccc([N+](=O)[O-])c1	97*	0	.	0	-3	97*
CCCn1c(N)c(C(=O)CSc2nc(C)cs2)c(=O)[nH]c1=O	-5	26*	-16	-1	.	4
COc1ccc(NC(=O)C(C#N)=Cc2ccc(OCc3ccccc3F)cc2)cc1	5	.	.	.	11	9
COc1cc(-c2ccc(NC(C)=O)c(OC)c2)ccc1NC(C)=O	-3	-1	-3	0	8	4
COc1cc(N)c(C(=O)c2nccc3cc(OC)c(OC)cc23)cc1OC	3	-1	7	i	8	5
COc1cccc(C(=O)NN=C(C)CC(=O)Nc2ccc(N(C)C)cc2)c1	-4	.	.	.	1	2
CC1(C)CC(=O)C(C(=O)Cc2ccccc2[N+](=O)[O-])C(=O)C1	1	29*	2	0	-14	2
CC(=NNc1nc(-c2ccccc2O)nc2ccccc12)c1ccccc1	-19	.	.	.	11	-5
C=CCC(CC(=O)N(CCO)Cc1ccccc1)C(=O)NCCOC(=O)C(CC=C)CC(=O)OC(C)(C)C (stereo not given)	5	.	.	.	6	7
CC(C)(C)OC(=O)NC(C=Cc1ccccc1)C(=O)OC(C)(C)C (stereo not given)	1	.	.	.	7	-6
CCN1CC2C3C(=O)N(Cc4ccccc4)C(=O)C3[C@](C)(C1=O)N2C(=O)c1ccc(Cl)c(Cl)c1 (stereo not given in full)	4	.	.	.	20	5
CN(C)c1ccc(C=NNC(=O)C(=O)/C=C2\NC3(CCCC3)Cc3ccccc32)cc1	3	.	.	.	1	-7
CC1=NOC2(C1)N(C)c1ccccc1C2(C)C (stereo not given)	10	-1	-8	-6	6	5
COC(=O)C1=C(c2ccc(OC(F)(F)F)cc2)CC2CCC1N2C(=O)N1CCC(C)CC1 (stereo not given)	26	.	.	.	0	-5
CC(C)C1OC2c3cccc4cccc(c34)C2N1c1ccccc1 (stereo not given)	90*	-2	3	0	1	-3
CC(CCC(C)C(C)(C)C)[C@@H]1CC[C@H]2C3C[C@H](OS(O)(=S)=S)[C@H]4C[C@H](OS(O)(=S)=S)[C@@H](OS(O)(=S)=S)C[C@]4(C)[C@H]3CC[C@]12C (stereo not given in full) (tested in a mixture with another compound)	.	104*	.	i	.	.
O=C(CCNS(=O)(=O)c1ccccc1)N1CCN(c2ccccc2)CC1	.	54*	-4	0	.	.
CCOC(=O)c1ccc(C=C2c3ccccc3C(=O)N2c2ccccc2)cc1F	11	.	.	.	5	-5
Cc1[nH]c2ccccc2c1N=Nc1ccccc1F	14	170*	14	i	4	-16
CC(C)(C)c1ccc(OCC(=O)NNC(=S)NC(=O)c2ccco2)c(Br)c1	98*	-1	-4	i	-3	99*
SMILES	Sa ugtP lethal	PfHsp40 yeast	CCHF vOTU inh	Vc quorum ag	Mtb hypoxia rep	Sa RN4220 lethal
CCOC(=O)C1CCCN(c2c(C(=O)c3ccccc3)cnc3ccccc23)C1 (stereo not given)	69	0	-2	-1	-1	2
CCOc1cc(/C=C2\SC(=S)N(NS(=O)(=O)c3ccccc3)C2=O)ccc1O	64	-3	12	0	10	80
COc1ccc(OCC(=O)N2CCN(C(=O)COc3ccc(Br)cc3)CC2)cc1	23	1	1	.	12	-4
CC(=O)/C=C(\C)Nc1ccccc1O	-1	43*	-7	i	.	8
NC(=O)c1ccc2c(=O)n3c(-c4cccs4)csc3nc2c1	88*	1	-7	-2	7	7
CC(=NNc1cccc([N+](=O)[O-])c1)c1ccccc1O	1	.	.	.	-5	-12
Cc1nnc(SCc2c(Cl)cccc2Cl)n(N)c1=O	4	0	5	58*	2	4
COc1ccc(-n2sc3c(c2=S)-c2cc(OC)ccc2NC3(C)C)cc1	84*	1	5	1	.	-5

Screening results from PubChem.
